Measurements reported in paper PMC7862700, “An all-to-all approach to the identification of sequence-specific readers for epigenetic DNA modifications on cytosine”.

Experiments:
Test in all cases: DAPPL (digital affinity profiling via proximity ligation, sequencing); 10 mM Tris-HCl pH 7.5, 50 mM NaCl, 1 mM DTT, 4% glycerol, room temperature, 30 min; GST-TFs on glutathione beads, 16-mer random dsDNA library, 0.1% formaldehyde crosslink after washing; high values mean tight binding
Conditions in all cases: protein: recombinant; tags: N-terminal GST; dsDNA, one strand shown
FLI1 = biological target: T1, FLI1 (Homo sapiens, UniProt Q01543 1-452)
T1 sequence: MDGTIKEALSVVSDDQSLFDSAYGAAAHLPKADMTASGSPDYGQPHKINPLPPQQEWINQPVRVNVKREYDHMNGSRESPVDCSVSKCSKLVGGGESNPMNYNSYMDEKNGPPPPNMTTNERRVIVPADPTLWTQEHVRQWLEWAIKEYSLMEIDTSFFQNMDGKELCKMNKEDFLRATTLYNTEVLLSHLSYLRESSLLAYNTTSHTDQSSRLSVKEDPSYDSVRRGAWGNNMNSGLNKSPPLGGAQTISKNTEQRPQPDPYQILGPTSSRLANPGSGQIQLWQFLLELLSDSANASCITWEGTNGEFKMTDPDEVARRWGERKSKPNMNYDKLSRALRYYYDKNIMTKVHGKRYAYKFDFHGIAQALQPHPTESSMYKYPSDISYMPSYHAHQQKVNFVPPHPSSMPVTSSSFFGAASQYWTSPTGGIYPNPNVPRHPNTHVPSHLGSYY
Method in brief: (§1)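 After expression in yeast as GST fusions, human transcription factors were bound to glutathione beads, DNA-barcoded and mixed with a tag-only sample. The pools were incubated with 200 nmole of a 16-mer random double-stranded DNA library in Tris/NaCl/DTT/glycerol buffer (30 min, room temperature), washed and crosslinked with 0.1% formaldehyde. Proximity ligation with BsaI/T4 ligase ran for 1 h at 37 °C, before PCR amplification and sequencing on an Illumina NextSeq500. Binding signal is a hexamer's read frequency for a factor divided by its frequency for the tag-only sample.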

ELK1 = biological target: T2, ELK1 (Homo sapiens, UniProt P19419 1-428)
T2 sequence: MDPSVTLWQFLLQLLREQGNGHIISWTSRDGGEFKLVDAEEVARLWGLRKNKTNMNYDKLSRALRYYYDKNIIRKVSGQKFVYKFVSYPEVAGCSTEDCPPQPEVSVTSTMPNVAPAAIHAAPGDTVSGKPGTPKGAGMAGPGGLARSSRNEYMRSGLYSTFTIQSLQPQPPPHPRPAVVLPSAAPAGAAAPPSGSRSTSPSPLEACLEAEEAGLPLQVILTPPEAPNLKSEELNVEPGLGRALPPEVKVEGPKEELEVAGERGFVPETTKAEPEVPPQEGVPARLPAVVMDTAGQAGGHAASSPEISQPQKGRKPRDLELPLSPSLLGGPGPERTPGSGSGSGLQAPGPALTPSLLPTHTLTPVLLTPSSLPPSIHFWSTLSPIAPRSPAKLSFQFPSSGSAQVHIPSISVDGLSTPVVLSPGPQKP
Method in brief: as §1

GABPA = biological target: T3, GABPA (Homo sapiens, UniProt Q06546 1-454)
T3 sequence: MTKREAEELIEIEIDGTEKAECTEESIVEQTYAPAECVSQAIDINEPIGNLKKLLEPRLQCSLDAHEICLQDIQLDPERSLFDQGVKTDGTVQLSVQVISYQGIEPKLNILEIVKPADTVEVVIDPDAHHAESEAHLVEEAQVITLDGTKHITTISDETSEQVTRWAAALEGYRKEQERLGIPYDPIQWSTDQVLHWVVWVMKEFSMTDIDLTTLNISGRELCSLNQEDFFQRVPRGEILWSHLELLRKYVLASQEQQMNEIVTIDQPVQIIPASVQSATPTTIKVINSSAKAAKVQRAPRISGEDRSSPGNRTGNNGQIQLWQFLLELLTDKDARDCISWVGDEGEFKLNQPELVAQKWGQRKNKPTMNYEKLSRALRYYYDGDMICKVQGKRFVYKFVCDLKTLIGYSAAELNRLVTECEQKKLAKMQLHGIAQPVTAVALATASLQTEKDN
Method in brief: as §1

ERG = biological target: T4, ERG (Homo sapiens, UniProt P11308 1-479)
T4 sequence: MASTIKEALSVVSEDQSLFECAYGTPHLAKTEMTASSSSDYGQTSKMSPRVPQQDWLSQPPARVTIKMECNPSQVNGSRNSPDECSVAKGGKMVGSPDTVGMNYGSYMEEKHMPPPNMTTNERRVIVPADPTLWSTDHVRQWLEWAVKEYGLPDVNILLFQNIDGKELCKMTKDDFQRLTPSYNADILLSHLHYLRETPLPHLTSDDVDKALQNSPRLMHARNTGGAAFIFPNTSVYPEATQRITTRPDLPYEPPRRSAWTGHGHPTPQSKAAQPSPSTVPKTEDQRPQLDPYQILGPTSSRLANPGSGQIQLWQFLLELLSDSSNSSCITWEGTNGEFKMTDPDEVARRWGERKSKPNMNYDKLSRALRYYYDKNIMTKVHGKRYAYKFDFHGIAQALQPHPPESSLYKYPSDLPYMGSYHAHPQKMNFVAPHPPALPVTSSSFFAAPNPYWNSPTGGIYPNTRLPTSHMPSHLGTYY
Method in brief: as §1

ELF1 = ELF1 (Homo sapiens, UniProt P32519 1-619)
Sequence of ELF1 (P32519 whole entry): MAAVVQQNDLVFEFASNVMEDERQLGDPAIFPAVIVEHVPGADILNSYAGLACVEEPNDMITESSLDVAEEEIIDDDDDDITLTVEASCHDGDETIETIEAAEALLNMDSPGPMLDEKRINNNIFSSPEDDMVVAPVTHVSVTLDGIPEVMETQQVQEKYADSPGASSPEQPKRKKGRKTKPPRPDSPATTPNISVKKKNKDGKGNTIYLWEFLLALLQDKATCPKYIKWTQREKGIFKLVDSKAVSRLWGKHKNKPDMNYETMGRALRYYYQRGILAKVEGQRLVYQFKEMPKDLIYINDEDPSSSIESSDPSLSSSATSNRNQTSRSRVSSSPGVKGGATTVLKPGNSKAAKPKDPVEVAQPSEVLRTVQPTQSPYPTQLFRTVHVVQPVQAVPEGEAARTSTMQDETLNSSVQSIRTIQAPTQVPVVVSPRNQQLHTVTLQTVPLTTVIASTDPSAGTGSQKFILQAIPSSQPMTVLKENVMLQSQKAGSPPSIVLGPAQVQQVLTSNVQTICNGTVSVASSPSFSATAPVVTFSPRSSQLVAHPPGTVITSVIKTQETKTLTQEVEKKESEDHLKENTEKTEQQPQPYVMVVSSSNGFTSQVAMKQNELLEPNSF
Method in brief: as §1

EHF = biological target: T5, EHF (Homo sapiens, UniProt Q9NZC4 1-300)
T5 sequence: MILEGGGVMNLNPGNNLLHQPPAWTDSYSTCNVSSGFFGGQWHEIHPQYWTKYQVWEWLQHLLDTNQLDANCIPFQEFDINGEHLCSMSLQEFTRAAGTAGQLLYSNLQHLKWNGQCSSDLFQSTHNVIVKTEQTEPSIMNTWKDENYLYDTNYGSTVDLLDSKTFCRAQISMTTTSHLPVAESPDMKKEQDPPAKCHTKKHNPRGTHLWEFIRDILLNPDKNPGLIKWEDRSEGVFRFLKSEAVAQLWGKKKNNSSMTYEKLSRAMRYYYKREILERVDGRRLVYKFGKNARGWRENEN
Method in brief: as §1

SPI1 = SPI1 (Homo sapiens, UniProt P17947 1-270)
Method in brief: as §1

SPIB = SPIB (Homo sapiens, UniProt Q01892 1-262)
Sequence of SPIB (Q01892 whole entry): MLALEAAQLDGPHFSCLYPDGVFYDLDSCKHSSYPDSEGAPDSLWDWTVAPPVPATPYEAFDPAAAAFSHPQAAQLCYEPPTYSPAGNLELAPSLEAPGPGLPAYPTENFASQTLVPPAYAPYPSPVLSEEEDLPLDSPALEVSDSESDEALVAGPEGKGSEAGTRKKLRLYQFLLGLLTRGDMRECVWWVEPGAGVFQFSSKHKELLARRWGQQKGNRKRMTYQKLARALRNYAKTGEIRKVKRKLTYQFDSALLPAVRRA
Method in brief: as §1

ELK3 = biological target: T6, ELK3 (Homo sapiens, UniProt P41970 1-407)
T6 sequence: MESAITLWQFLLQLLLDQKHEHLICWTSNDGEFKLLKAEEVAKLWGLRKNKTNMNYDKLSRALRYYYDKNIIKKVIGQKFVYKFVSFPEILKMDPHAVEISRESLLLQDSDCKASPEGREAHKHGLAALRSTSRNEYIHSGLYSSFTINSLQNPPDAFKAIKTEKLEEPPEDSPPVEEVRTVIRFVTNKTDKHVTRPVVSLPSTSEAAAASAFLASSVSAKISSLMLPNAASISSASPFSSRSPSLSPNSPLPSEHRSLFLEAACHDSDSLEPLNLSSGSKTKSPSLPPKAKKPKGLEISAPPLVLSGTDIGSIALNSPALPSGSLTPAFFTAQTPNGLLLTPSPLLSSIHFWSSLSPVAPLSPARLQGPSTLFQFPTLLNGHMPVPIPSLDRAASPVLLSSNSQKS
Method in brief: as §1

Row | Sequence | binding signal (FLI1) | binding signal (ELK1) | binding signal (GABPA) | binding signal (ERG) | binding signal (ELF1) | binding signal (EHF) | binding signal (SPI1) | binding signal (SPIB) | binding signal (ELK3)
1 | TCTACT | 1.27 fold enrichment (6-mer frequency, TF over GST control) | 1.37 fold enrichment (6-mer frequency, TF over GST control) | 1.43 fold enrichment (6-mer frequency, TF over GST control) | 1.32 fold enrichment (6-mer frequency, TF over GST control) | 1.35 fold enrichment (6-mer frequency, TF over GST control) | 1.35 fold enrichment (6-mer frequency, TF over GST control) | 1.42 fold enrichment (6-mer frequency, TF over GST control) | 1.42 fold enrichment (6-mer frequency, TF over GST control) | 1.28 fold enrichment (6-mer frequency, TF over GST control)
2 | TAGCAC | 1.16 fold enrichment (6-mer frequency, TF over GST control) | 1.12 fold enrichment (6-mer frequency, TF over GST control) | 1.24 fold enrichment (6-mer frequency, TF over GST control) | 1.15 fold enrichment (6-mer frequency, TF over GST control) | 1.15 fold enrichment (6-mer frequency, TF over GST control) | 1.16 fold enrichment (6-mer frequency, TF over GST control) | 1.06 fold enrichment (6-mer frequency, TF over GST control) | 1.15 fold enrichment (6-mer frequency, TF over GST control) | 1.19 fold enrichment (6-mer frequency, TF over GST control)
3 | AACAAT | 1.31 fold enrichment (6-mer frequency, TF over GST control) | 1.29 fold enrichment (6-mer frequency, TF over GST control) | 1.32 fold enrichment (6-mer frequency, TF over GST control) | 1.28 fold enrichment (6-mer frequency, TF over GST control) | 1.29 fold enrichment (6-mer frequency, TF over GST control) | 1.26 fold enrichment (6-mer frequency, TF over GST control) | 1.32 fold enrichment (6-mer frequency, TF over GST control) | 1.29 fold enrichment (6-mer frequency, TF over GST control) | 1.32 fold enrichment (6-mer frequency, TF over GST control)
4 | CATTCT | 1.37 fold enrichment (6-mer frequency, TF over GST control) | 1.33 fold enrichment (6-mer frequency, TF over GST control) | 1.25 fold enrichment (6-mer frequency, TF over GST control) | 1.27 fold enrichment (6-mer frequency, TF over GST control) | 1.4 fold enrichment (6-mer frequency, TF over GST control) | 1.35 fold enrichment (6-mer frequency, TF over GST control) | 1.26 fold enrichment (6-mer frequency, TF over GST control) | 1.22 fold enrichment (6-mer frequency, TF over GST control) | 1.28 fold enrichment (6-mer frequency, TF over GST control)
5 | TCCAAT | 1.21 fold enrichment (6-mer frequency, TF over GST control) | 1.13 fold enrichment (6-mer frequency, TF over GST control) | 1.18 fold enrichment (6-mer frequency, TF over GST control) | 1.13 fold enrichment (6-mer frequency, TF over GST control) | 1.24 fold enrichment (6-mer frequency, TF over GST control) | 1.11 fold enrichment (6-mer frequency, TF over GST control) | 1.14 fold enrichment (6-mer frequency, TF over GST control) | 1.25 fold enrichment (6-mer frequency, TF over GST control) | 1.16 fold enrichment (6-mer frequency, TF over GST control)
6 | ATGCAT | 1.21 fold enrichment (6-mer frequency, TF over GST control) | 1.21 fold enrichment (6-mer frequency, TF over GST control) | 1.22 fold enrichment (6-mer frequency, TF over GST control) | 1.16 fold enrichment (6-mer frequency, TF over GST control) | 1.16 fold enrichment (6-mer frequency, TF over GST control) | 1.22 fold enrichment (6-mer frequency, TF over GST control) | 1.18 fold enrichment (6-mer frequency, TF over GST control) | 1.19 fold enrichment (6-mer frequency, TF over GST control) | 1.29 fold enrichment (6-mer frequency, TF over GST control)
7 | ATACAA | 1.19 fold enrichment (6-mer frequency, TF over GST control) | 1.15 fold enrichment (6-mer frequency, TF over GST control) | 1.14 fold enrichment (6-mer frequency, TF over GST control) | 1.1 fold enrichment (6-mer frequency, TF over GST control) | 1.21 fold enrichment (6-mer frequency, TF over GST control) | 1.15 fold enrichment (6-mer frequency, TF over GST control) | 1.07 fold enrichment (6-mer frequency, TF over GST control) | 1.09 fold enrichment (6-mer frequency, TF over GST control) | 1.31 fold enrichment (6-mer frequency, TF over GST control)
8 | CTGAAC | 1.35 fold enrichment (6-mer frequency, TF over GST control) | 1.41 fold enrichment (6-mer frequency, TF over GST control) | 1.37 fold enrichment (6-mer frequency, TF over GST control) | 1.4 fold enrichment (6-mer frequency, TF over GST control) | 1.37 fold enrichment (6-mer frequency, TF over GST control) | 1.35 fold enrichment (6-mer frequency, TF over GST control) | 1.36 fold enrichment (6-mer frequency, TF over GST control) | 1.42 fold enrichment (6-mer frequency, TF over GST control) | 1.2 fold enrichment (6-mer frequency, TF over GST control)
